Assay results taken from paper PMC11006913.

Experiments:
Assay in all cases: PBM; 200 nM protein, PBS
Conditions in all cases: dsDNA, one strand shown
MSX2 [1] = biological target: MSX2 (Homo sapiens, UniProt P35548 130-214, R199I)
MSX2 [2] = biological target: MSX2 (Homo sapiens, UniProt P35548 130-214)
MSX2 [3] = biological target: MSX2 (Homo sapiens, UniProt P35548 130-214, F161Y)
PROP1 [4] = biological target: PROP1 (Homo sapiens, UniProt O75360 56-141)
PROP1 [5] = biological target: PROP1 (Homo sapiens, UniProt O75360 56-141, R99H)
PROP1 [6] = biological target: PROP1 (Homo sapiens, UniProt O75360 56-141, F88S)
HOXA2 = HOXA2 (Homo sapiens, UniProt O43364 129-215, R185K)
ALX1 [7] = biological target: ALX1 (Homo sapiens, UniProt Q15699 118-204, L144V)
ALX1 [8] = biological target: ALX1 (Homo sapiens, UniProt Q15699 118-204, L144R)
ALX1 [9] = biological target: ALX1 (Homo sapiens, UniProt Q15699 118-204)
HOXD13 [10] = biological target: HOXD13 (Homo sapiens, UniProt P35453 263-343, T313R)
HOXD13 [11] = biological target: HOXD13 (Homo sapiens, UniProt P35453 263-343)
HOXD13 [12] = biological target: HOXD13 (Homo sapiens, UniProt P35453 263-343, T313A)
VAX1 [13] = biological target: VAX1 (Homo sapiens, UniProt Q5SQQ9 86-172)
VAX1 [14] = biological target: VAX1 (Homo sapiens, UniProt Q5SQQ9 86-172, T142I)
VAX1 [15] = biological target: VAX1 (Homo sapiens, UniProt Q5SQQ9 86-172, K157R)
ALX3 [16] = biological target: ALX3 (Homo sapiens, UniProt O95076 139-225, N203Q)
ALX3 [17] = biological target: ALX3 (Homo sapiens, UniProt O95076 139-225)
ALX3 [18] = biological target: ALX3 (Homo sapiens, UniProt O95076 139-225, L168Q)
ALX3 [19] = biological target: ALX3 (Homo sapiens, UniProt O95076 139-225, L168V)
ALX3 [20] = biological target: ALX3 (Homo sapiens, UniProt O95076 139-225, N203S)
ALX3 (Homo sapiens, UniProt O95076 139-225, N203S), sequence (O95076 139-225 N203S): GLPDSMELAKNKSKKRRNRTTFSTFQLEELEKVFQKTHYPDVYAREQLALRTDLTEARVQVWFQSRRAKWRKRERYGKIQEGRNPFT

ALX1 (Homo sapiens, UniProt Q15699 118-204, L144R), sequence (Q15699 118-204 L144R): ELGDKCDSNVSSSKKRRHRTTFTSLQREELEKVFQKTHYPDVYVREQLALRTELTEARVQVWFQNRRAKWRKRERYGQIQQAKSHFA
ALX1 (Homo sapiens, UniProt Q15699 118-204, L144V), sequence (Q15699 118-204 L144V): as the sequence (Q15699 118-204 L144R) above, with R27V counted along it
VAX1 (Homo sapiens, UniProt Q5SQQ9 86-172, K157R), sequence (Q5SQQ9 86-172 K157R): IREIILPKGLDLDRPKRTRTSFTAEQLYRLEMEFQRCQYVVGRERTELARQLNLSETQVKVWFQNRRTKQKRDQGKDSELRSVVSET
MSX2 (Homo sapiens, UniProt P35548 130-214, F161Y), sequence (P35548 130-214 F161Y): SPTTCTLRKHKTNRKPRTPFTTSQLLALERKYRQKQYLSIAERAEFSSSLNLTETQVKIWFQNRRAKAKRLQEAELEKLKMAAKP
VAX1 (Homo sapiens, UniProt Q5SQQ9 86-172, T142I), sequence (Q5SQQ9 86-172 T142I): as the sequence (Q5SQQ9 86-172 K157R) above, with T57I, R72K counted along it
VAX1 (Homo sapiens, UniProt Q5SQQ9 86-172), sequence (Q5SQQ9 86-172): as the sequence (Q5SQQ9 86-172 K157R) above, with R72K counted along it
MSX2 (Homo sapiens, UniProt P35548 130-214), sequence (P35548 130-214): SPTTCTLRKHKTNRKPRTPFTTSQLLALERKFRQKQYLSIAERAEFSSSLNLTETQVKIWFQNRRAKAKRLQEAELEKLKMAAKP
ALX1 (Homo sapiens, UniProt Q15699 118-204), sequence (Q15699 118-204): as the sequence (Q15699 118-204 L144R) above, with R27L counted along it
MSX2 (Homo sapiens, UniProt P35548 130-214, R199I), sequence (P35548 130-214 R199I): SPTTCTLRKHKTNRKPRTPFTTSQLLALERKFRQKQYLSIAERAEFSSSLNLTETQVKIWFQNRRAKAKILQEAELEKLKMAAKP
ALX3 (Homo sapiens, UniProt O95076 139-225, N203Q), sequence (O95076 139-225 N203Q): as the sequence (O95076 139-225 N203S) above, with S65Q counted along it
HOXD13 (Homo sapiens, UniProt P35453 263-343, T313A), sequence (P35453 263-343 T313A): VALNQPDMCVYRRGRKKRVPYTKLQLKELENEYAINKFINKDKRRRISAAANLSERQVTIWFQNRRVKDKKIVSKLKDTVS
PROP1 (Homo sapiens, UniProt O75360 56-141), sequence (O75360 56-141): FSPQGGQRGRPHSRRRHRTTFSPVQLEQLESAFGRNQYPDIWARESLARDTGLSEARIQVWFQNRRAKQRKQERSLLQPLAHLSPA
HOXD13 (Homo sapiens, UniProt P35453 263-343, T313R), sequence (P35453 263-343 T313R): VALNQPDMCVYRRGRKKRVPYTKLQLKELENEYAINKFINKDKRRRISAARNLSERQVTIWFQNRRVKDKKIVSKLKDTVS
ALX3 (Homo sapiens, UniProt O95076 139-225, L168V), sequence (O95076 139-225 L168V): as the sequence (O95076 139-225 N203S) above, with L30V, S65N counted along it
ALX3 (Homo sapiens, UniProt O95076 139-225, L168Q), sequence (O95076 139-225 L168Q): as the sequence (O95076 139-225 N203S) above, with L30Q, S65N counted along it
ALX3 (Homo sapiens, UniProt O95076 139-225), sequence (O95076 139-225): as the sequence (O95076 139-225 N203S) above, with S65N counted along it
HOXA2, sequence (O43364 129-215 R185K): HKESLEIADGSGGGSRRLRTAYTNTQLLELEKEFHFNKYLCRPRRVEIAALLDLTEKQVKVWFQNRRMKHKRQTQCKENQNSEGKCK
PROP1 (Homo sapiens, UniProt O75360 56-141, F88S), sequence (O75360 56-141 F88S): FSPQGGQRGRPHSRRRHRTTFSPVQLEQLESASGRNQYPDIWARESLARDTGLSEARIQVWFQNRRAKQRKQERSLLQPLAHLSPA
HOXD13 (Homo sapiens, UniProt P35453 263-343), sequence (P35453 263-343): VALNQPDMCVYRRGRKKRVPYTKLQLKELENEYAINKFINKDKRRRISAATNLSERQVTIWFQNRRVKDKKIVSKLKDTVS
PROP1 (Homo sapiens, UniProt O75360 56-141, R99H), sequence (O75360 56-141 R99H): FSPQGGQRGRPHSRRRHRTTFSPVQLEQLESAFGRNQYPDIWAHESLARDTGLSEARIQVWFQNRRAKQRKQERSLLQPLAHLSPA

## ATTAAGAA
MSX2 [1]
  binding signal: 11.3 upbm affinity estimate (log intensity, higher = more binding, comparable within an allelic series)
MSX2 [2]
  binding signal: 12 upbm affinity estimate (log intensity, higher = more binding, comparable within an allelic series)
MSX2 [3]
  binding signal: 11.7 upbm affinity estimate (log intensity, higher = more binding, comparable within an allelic series)

## CCTGTGCC
MSX2 [1]
  binding signal: 9.49 upbm affinity estimate (log intensity, higher = more binding, comparable within an allelic series)
MSX2 [2]
  binding signal: 9.41 upbm affinity estimate (log intensity, higher = more binding, comparable within an allelic series)
PROP1 [4]
  binding signal: 6.6 upbm affinity estimate (log intensity, higher = more binding, comparable within an allelic series)
PROP1 [5]
  binding signal: 6.69 upbm affinity estimate (log intensity, higher = more binding, comparable within an allelic series)
PROP1 [6]
  binding signal: 6.62 upbm affinity estimate (log intensity, higher = more binding, comparable within an allelic series)
MSX2 [3]
  binding signal: 9.42 upbm affinity estimate (log intensity, higher = more binding, comparable within an allelic series)

## GATGATTA
MSX2 [1]
  binding signal: 11.1 upbm affinity estimate (log intensity, higher = more binding, comparable within an allelic series)

## ATAATCAC
MSX2 [1]
  binding signal: 11.1 upbm affinity estimate (log intensity, higher = more binding, comparable within an allelic series)

## GCCAGGAC
MSX2 [1]
  binding signal: 9.69 upbm affinity estimate (log intensity, higher = more binding, comparable within an allelic series)
MSX2 [2]
  binding signal: 9.71 upbm affinity estimate (log intensity, higher = more binding, comparable within an allelic series)
MSX2 [3]
  binding signal: 9.76 upbm affinity estimate (log intensity, higher = more binding, comparable within an allelic series)

## AAATATTT
MSX2 [1]
  binding signal: 10.7 upbm affinity estimate (log intensity, higher = more binding, comparable within an allelic series)
MSX2 [2]
  binding signal: 11.1 upbm affinity estimate (log intensity, higher = more binding, comparable within an allelic series)
MSX2 [3]
  binding signal: 11 upbm affinity estimate (log intensity, higher = more binding, comparable within an allelic series)

## GTAATCAA
MSX2 [1]
  binding signal: 11.1 upbm affinity estimate (log intensity, higher = more binding, comparable within an allelic series)
HOXA2
  binding signal: 13.1 upbm affinity estimate (log intensity, higher = more binding, comparable within an allelic series)

## CCTACGGC
MSX2 [1]
  binding signal: 9.61 upbm affinity estimate (log intensity, higher = more binding, comparable within an allelic series)
ALX1 [7]
  binding signal: 6.56 upbm affinity estimate (log intensity, higher = more binding, comparable within an allelic series)
ALX1 [8]
  binding signal: 6.66 upbm affinity estimate (log intensity, higher = more binding, comparable within an allelic series)
MSX2 [2]
  binding signal: 9.61 upbm affinity estimate (log intensity, higher = more binding, comparable within an allelic series)
MSX2 [3]
  binding signal: 9.63 upbm affinity estimate (log intensity, higher = more binding, comparable within an allelic series)
ALX1 [9]
  binding signal: 6.68 upbm affinity estimate (log intensity, higher = more binding, comparable within an allelic series)

## CACCAGCC
MSX2 [1]
  binding signal: 9.46 upbm affinity estimate (log intensity, higher = more binding, comparable within an allelic series)
MSX2 [2]
  binding signal: 9.42 upbm affinity estimate (log intensity, higher = more binding, comparable within an allelic series)
MSX2 [3]
  binding signal: 9.47 upbm affinity estimate (log intensity, higher = more binding, comparable within an allelic series)

## AGGGGGAG
MSX2 [1]
  binding signal: 9.43 upbm affinity estimate (log intensity, higher = more binding, comparable within an allelic series)
MSX2 [2]
  binding signal: 9.52 upbm affinity estimate (log intensity, higher = more binding, comparable within an allelic series)
MSX2 [3]
  binding signal: 9.49 upbm affinity estimate (log intensity, higher = more binding, comparable within an allelic series)

## CGACAATA
MSX2 [1]
  binding signal: 10.5 upbm affinity estimate (log intensity, higher = more binding, comparable within an allelic series)
MSX2 [2]
  binding signal: 11 upbm affinity estimate (log intensity, higher = more binding, comparable within an allelic series)
MSX2 [3]
  binding signal: 10.9 upbm affinity estimate (log intensity, higher = more binding, comparable within an allelic series)

## AGCGGGGC
MSX2 [1]
  binding signal: 9.48 upbm affinity estimate (log intensity, higher = more binding, comparable within an allelic series)
HOXD13 [10]
  binding signal: 9.49 upbm affinity estimate (log intensity, higher = more binding, comparable within an allelic series)
HOXD13 [11]
  binding signal: 9.31 upbm affinity estimate (log intensity, higher = more binding, comparable within an allelic series)
MSX2 [2]
  binding signal: 9.55 upbm affinity estimate (log intensity, higher = more binding, comparable within an allelic series)
HOXD13 [12]
  binding signal: 9.49 upbm affinity estimate (log intensity, higher = more binding, comparable within an allelic series)
MSX2 [3]
  binding signal: 9.55 upbm affinity estimate (log intensity, higher = more binding, comparable within an allelic series)

## GAGCCGAC
MSX2 [1]
  binding signal: 9.44 upbm affinity estimate (log intensity, higher = more binding, comparable within an allelic series)
MSX2 [2]
  binding signal: 9.46 upbm affinity estimate (log intensity, higher = more binding, comparable within an allelic series)
VAX1 [13]
  binding signal: 7.12 upbm affinity estimate (log intensity, higher = more binding, comparable within an allelic series)
MSX2 [3]
  binding signal: 9.31 upbm affinity estimate (log intensity, higher = more binding, comparable within an allelic series)
VAX1 [14]
  binding signal: 7.21 upbm affinity estimate (log intensity, higher = more binding, comparable within an allelic series)
VAX1 [15]
  binding signal: 7.3 upbm affinity estimate (log intensity, higher = more binding, comparable within an allelic series)

## GAACACCC
MSX2 [1]
  binding signal: 9.57 upbm affinity estimate (log intensity, higher = more binding, comparable within an allelic series)
MSX2 [2]
  binding signal: 9.63 upbm affinity estimate (log intensity, higher = more binding, comparable within an allelic series)
MSX2 [3]
  binding signal: 9.59 upbm affinity estimate (log intensity, higher = more binding, comparable within an allelic series)

## TCCGCGGA
MSX2 [1]
  binding signal: 9.48 upbm affinity estimate (log intensity, higher = more binding, comparable within an allelic series)
MSX2 [2]
  binding signal: 9.54 upbm affinity estimate (log intensity, higher = more binding, comparable within an allelic series)
VAX1 [13]
  binding signal: 7.16 upbm affinity estimate (log intensity, higher = more binding, comparable within an allelic series)
MSX2 [3]
  binding signal: 9.53 upbm affinity estimate (log intensity, higher = more binding, comparable within an allelic series)
VAX1 [14]
  binding signal: 7.5 upbm affinity estimate (log intensity, higher = more binding, comparable within an allelic series)
VAX1 [15]
  binding signal: 7.45 upbm affinity estimate (log intensity, higher = more binding, comparable within an allelic series)

## GATAATCA
MSX2 [1]
  binding signal: 10.9 upbm affinity estimate (log intensity, higher = more binding, comparable within an allelic series)

## AGCGGCCT
MSX2 [1]
  binding signal: 9.45 upbm affinity estimate (log intensity, higher = more binding, comparable within an allelic series)
MSX2 [2]
  binding signal: 9.32 upbm affinity estimate (log intensity, higher = more binding, comparable within an allelic series)
MSX2 [3]
  binding signal: 9.44 upbm affinity estimate (log intensity, higher = more binding, comparable within an allelic series)

## CGTATAAG
ALX1 [7]
  binding signal: 8.14 upbm affinity estimate (log intensity, higher = more binding, comparable within an allelic series)
ALX1 [8]
  binding signal: 8.05 upbm affinity estimate (log intensity, higher = more binding, comparable within an allelic series)
ALX1 [9]
  binding signal: 8.12 upbm affinity estimate (log intensity, higher = more binding, comparable within an allelic series)

## AGGCAAAT
ALX1 [7]
  binding signal: 8.05 upbm affinity estimate (log intensity, higher = more binding, comparable within an allelic series)
ALX1 [8]
  binding signal: 7.93 upbm affinity estimate (log intensity, higher = more binding, comparable within an allelic series)
ALX1 [9]
  binding signal: 8.18 upbm affinity estimate (log intensity, higher = more binding, comparable within an allelic series)

## CTGCTAGC
ALX1 [7]
  binding signal: 6.36 upbm affinity estimate (log intensity, higher = more binding, comparable within an allelic series)
ALX1 [8]
  binding signal: 6.39 upbm affinity estimate (log intensity, higher = more binding, comparable within an allelic series)
ALX1 [9]
  binding signal: 6.42 upbm affinity estimate (log intensity, higher = more binding, comparable within an allelic series)

## ACCCGCTC
ALX1 [7]
  binding signal: 6.49 upbm affinity estimate (log intensity, higher = more binding, comparable within an allelic series)
ALX1 [8]
  binding signal: 6.49 upbm affinity estimate (log intensity, higher = more binding, comparable within an allelic series)
ALX1 [9]
  binding signal: 6.43 upbm affinity estimate (log intensity, higher = more binding, comparable within an allelic series)

## ACGATTAC
ALX1 [7]
  binding signal: 8.4 upbm affinity estimate (log intensity, higher = more binding, comparable within an allelic series)
ALX1 [8]
  binding signal: 8.26 upbm affinity estimate (log intensity, higher = more binding, comparable within an allelic series)
ALX1 [9]
  binding signal: 8.62 upbm affinity estimate (log intensity, higher = more binding, comparable within an allelic series)

## AGAGCGCC
ALX1 [7]
  binding signal: 6.46 upbm affinity estimate (log intensity, higher = more binding, comparable within an allelic series)
ALX3 [16]
  binding signal: 7.79 upbm affinity estimate (log intensity, higher = more binding, comparable within an allelic series)
ALX1 [8]
  binding signal: 6.49 upbm affinity estimate (log intensity, higher = more binding, comparable within an allelic series)
ALX3 [17]
  binding signal: 7.87 upbm affinity estimate (log intensity, higher = more binding, comparable within an allelic series)
ALX3 [18]
  binding signal: 7.76 upbm affinity estimate (log intensity, higher = more binding, comparable within an allelic series)
ALX3 [19]
  binding signal: 7.79 upbm affinity estimate (log intensity, higher = more binding, comparable within an allelic series)
ALX1 [9]
  binding signal: 6.45 upbm affinity estimate (log intensity, higher = more binding, comparable within an allelic series)
ALX3 [20]
  binding signal: 7.78 upbm affinity estimate (log intensity, higher = more binding, comparable within an allelic series)

## GCGGAGCC
ALX1 [7]
  binding signal: 6.64 upbm affinity estimate (log intensity, higher = more binding, comparable within an allelic series)
ALX1 [8]
  binding signal: 6.35 upbm affinity estimate (log intensity, higher = more binding, comparable within an allelic series)
VAX1 [13]
  binding signal: 7.22 upbm affinity estimate (log intensity, higher = more binding, comparable within an allelic series)
VAX1 [14]
  binding signal: 7.36 upbm affinity estimate (log intensity, higher = more binding, comparable within an allelic series)
ALX1 [9]
  binding signal: 6.57 upbm affinity estimate (log intensity, higher = more binding, comparable within an allelic series)
VAX1 [15]
  binding signal: 7.24 upbm affinity estimate (log intensity, higher = more binding, comparable within an allelic series)

## AGGCGTGA
MSX2 [1]
  binding signal: 9.57 upbm affinity estimate (log intensity, higher = more binding, comparable within an allelic series)
MSX2 [2]
  binding signal: 9.37 upbm affinity estimate (log intensity, higher = more binding, comparable within an allelic series)
MSX2 [3]
  binding signal: 9.36 upbm affinity estimate (log intensity, higher = more binding, comparable within an allelic series)

## AGCCACAG
ALX1 [7]
  binding signal: 6.62 upbm affinity estimate (log intensity, higher = more binding, comparable within an allelic series)
ALX1 [8]
  binding signal: 6.52 upbm affinity estimate (log intensity, higher = more binding, comparable within an allelic series)
ALX1 [9]
  binding signal: 6.67 upbm affinity estimate (log intensity, higher = more binding, comparable within an allelic series)

## TAGGATAA
ALX1 [7]
  binding signal: 8.45 upbm affinity estimate (log intensity, higher = more binding, comparable within an allelic series)
ALX1 [8]
  binding signal: 8.36 upbm affinity estimate (log intensity, higher = more binding, comparable within an allelic series)
ALX1 [9]
  binding signal: 8.67 upbm affinity estimate (log intensity, higher = more binding, comparable within an allelic series)

## ATTAAGCA
ALX1 [7]
  binding signal: 10.2 upbm affinity estimate (log intensity, higher = more binding, comparable within an allelic series)
ALX1 [8]
  binding signal: 9.85 upbm affinity estimate (log intensity, higher = more binding, comparable within an allelic series)
ALX1 [9]
  binding signal: 10.5 upbm affinity estimate (log intensity, higher = more binding, comparable within an allelic series)

## ATTATAAC
ALX1 [7]
  binding signal: 10.3 upbm affinity estimate (log intensity, higher = more binding, comparable within an allelic series)
ALX3 [16]
  binding signal: 8.52 upbm affinity estimate (log intensity, higher = more binding, comparable within an allelic series)
ALX1 [8]
  binding signal: 9.95 upbm affinity estimate (log intensity, higher = more binding, comparable within an allelic series)
ALX1 [9]
  binding signal: 10.6 upbm affinity estimate (log intensity, higher = more binding, comparable within an allelic series)
